Calls of active or inactive are those of the source. How the calls were made is not given here.
Each molecule was assayed against Pantothenate synthetase (Mycobacterium tuberculosis (strain ATCC 25618 / H37Rv)) (UniProt P9WIL5) (assay: Recombinant Mtb pantothenate synthetase (PanC) inhibitors, coupled enzyme, confirmatory (AID 375;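 further: 0% = full reaction with vehicle and 100% = no enzyme background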)). Settings: coupled enzyme assay; at 10 µM, hits give high values.
Sequence of Pantothenate synthetase (Mycobacterium tuberculosis (strain ATCC 25618 / H37Rv)) (P9WIL5 whole entry, looked up): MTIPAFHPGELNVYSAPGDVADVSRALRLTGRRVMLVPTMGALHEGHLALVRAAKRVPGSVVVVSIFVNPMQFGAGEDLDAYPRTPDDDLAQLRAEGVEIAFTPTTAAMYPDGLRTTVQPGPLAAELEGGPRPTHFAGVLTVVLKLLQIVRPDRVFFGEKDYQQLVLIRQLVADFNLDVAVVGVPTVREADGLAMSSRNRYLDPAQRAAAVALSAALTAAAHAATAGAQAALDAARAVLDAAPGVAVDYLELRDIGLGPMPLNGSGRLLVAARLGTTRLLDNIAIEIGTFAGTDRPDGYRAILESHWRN

Structure (SMILES) | inhibition
O=C(CNc1ccc(Oc2ccccc2)cc1)N1CCOCC1 | 0% (inactive)
COc1cccc2c1C(=O)c1c(O)c3c(c(O)c1C2=O)C[C@@](O)(C(C)=O)C[C@@H]3O[C@H]1C[C@H](N)[C@H](O)[C@H](C)O1 | 0% (inactive)
C[C@H](CS)C(=O)N1CCC[C@H]1C(=O)O | 2% (inactive)
C=CCC(Nc1ccco1)c1ccccc1 (stereo not given) | 1% (inactive)
CS(=O)(=O)N(CC(=O)N1CCN(c2cccc(Cl)c2)CC1)C1CCCCC1 | 0% (inactive)
CC(=O)N1CCC(N(C(=O)Nc2ccc(C)c(C)c2)C2CCCC2)CC1 | 0% (inactive)
CSc1ccccc1C(=O)NC1CC2CCC1C2 (stereo not given) | 0% (inactive)
CCCN1C(=O)SC(CC(=O)Nc2ccc(Br)cc2)C1=O (stereo not given) | 2% (inactive)
CCOC(=O)c1cc(C)n(CCCN2CCOCC2)c1C | 0% (inactive)
COCCOC(=O)C1=C(C)NC(=O)CC1c1cc2c(cc1Br)OCO2 (stereo not given) | 1% (inactive)
CSc1ccc(-c2nc(CSCC(=O)N3CCOCC3)c(C)o2)cc1 | 0% (inactive)
CCn1c(Cc2ccc(OC)cc2)nnc1SCC(=O)Nc1cccc(C(=O)OC)c1 | 5% (inactive)
CC(=O)OCC(=O)[C@@]1(O)CC[C@H]2[C@@H]3CCC4=CC(=O)C=C[C@]4(C)[C@H]3[C@@H](O)C[C@@]21C | 0% (inactive)
CCOP(=O)(c1ccc(N(C)C)cc1)C(O)c1ccccc1OC (stereo not given) | 5% (inactive)
CCOC(=O)c1ccc(NC(=O)CCNc2c(N3CCCC3)c(=O)c2=O)cc1 | 0% (inactive)
Cc1cccc(NC(=O)CSc2nnc(-c3cc(C)n(-c4ccccc4)c3C)o2)c1C | 0% (inactive)
Cn1c(=O)c2c(nc(Oc3ccc4c(c3)OCO4)n2Cc2ccc(F)cc2)n(C)c1=O | 0% (inactive)
COc1cccc(C(=O)Nc2ccc(NC(=O)C(C)(C)C)cn2)c1 | 0% (inactive)
Cn1c(=O)c2c(nc(Br)n2CCSc2nnnn2-c2ccccc2)n(C)c1=O | 0% (inactive)
Cc1ccc(C(=O)C2COC(=O)C2)cc1 (stereo not given) | 0% (inactive)

Structure (SMILES) | inhibition
COC(=O)Cn1c(=O)c2c(nc(Br)n2CC(=O)OC)n(C)c1=O | 0% (inactive)
Cc1ccccc1NC(=O)CN1CCC(NC(=O)Nc2ccccc2)CC1 | 4% (inactive)
O=C(NCC(c1cccnc1)N1CCN(c2ccc(F)cc2)CC1)OCc1ccccc1 (stereo not given) | 0% (inactive)
NC(=O)c1nsnc1-c1ccccc1O | 2% (inactive)
CCOC(=O)c1c(C)[nH]c(C(=O)COC(=O)c2ccc(F)c(S(=O)(=O)N3CCOCC3)c2)c1C | 4% (inactive)
COc1ccccc1C(=O)NCCNC(=O)c1ccco1 | 0% (inactive)
O=c1c2cn[nH]c2nc(SCc2ccc3c(c2)OCCO3)n1-c1ccccc1 | 3% (inactive)
CCOC(=O)c1[nH]c2ccccc2c1NC(=O)CCN1CCN(C(=O)OCC)CC1 | 0% (inactive)
COC(=O)Nc1nc2ccc(Sc3ccccc3)cc2[nH]1 | 8% (inactive)
O=c1c(CN2CCN(Cc3ccccc3)CC2)coc2ccc(Cl)cc12 | 0% (inactive)
Cc1ccccc1NC(=O)Cc1nnc(SCC(=O)N2CCN(c3ccccc3)CC2)n1C | 4% (inactive)
CC(=O)Nc1ccc(S(=O)(=O)NCC(C)NS(=O)(=O)c2ccc(NC(C)=O)cc2)cc1 (stereo not given) | 2% (inactive)
C/C(=C\c1cc(C(=O)O)c(C)o1)CO | 0% (inactive)
CC(C)Cn1c(CN2CCN(c3ccccc3F)CC2)nc2c1c(=O)[nH]c(=O)n2C | 0% (inactive)
O=C(COc1ccccc1)N1CCN(c2ncnc3c2cnn3-c2ccccc2)CC1 | 0% (inactive)
CS(=O)(=O)N(CC(=O)N1CCCCCC1)c1ccccc1 | 8% (inactive)
Clc1ccc(C2Nc3ccccc3-n3cccc32)cc1 (stereo not given) | 0% (inactive)
Cc1ccc(NC(=O)c2oc3ccc(S(=O)(=O)N4CCOCC4)cc3c2C)cc1C | 3% (inactive)
CCOCC(=O)Nc1ccc(S(=O)(=O)N2CCOCC2)cc1 | 0% (inactive)
CN=C(Nc1cc(C)nn1-c1ccccc1)c1ccccc1 | 0% (inactive)

From PubChem BioAssay
